Bioassay records (PubChem BioAssay)
PrP 5UTR inh = inhibition of PrP 5' UTR reporter expression. cell-based PrP 5' UTR mRNA reporter, plate reader. inhibition, % (no concentration beside the values). 0.35% of 340,000 active. AID 488862; in the data active = inhibition above about 52%
Mtb BioA inh = BioA (M. tuberculosis) enzyme inhibition; purified M. tuberculosis BioA enzyme, plate reader; inhibition, % at 9.99 µM; 0.096% of 360,000 active; AID 602481; in the data active = inhibition above about 40%
FadD28 binding = blocks FadD28 binding to the bisubstrate probe; fluorescence polarization; inhibition, % at 12.5 µM; 0.22% of 360,000 active; AID 588549; in the data active = inhibition above about 8.5%, passing the limit was not always enough
PfHsp40 yeast = compounds rescuing yeast from Plasmodium falciparum HSP40 toxicity; 0.68% of 340,000 active; AID 504582; growth rescue, % at 12.5 µM; S. cerevisiae expressing PfHsp40, growth rescue, ATP luminescence; in the data active = growth rescue above about 28%, passing the limit was not always enough;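 note: yeast W303a lacking pdr1 and pdr3 grown in galactose medium; growth measured after three days at 30 °C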
TcdB GH inh = blocks C. difficile toxin B glycohydrolase activity; TcdB glycohydrolase enzymatic assay, plate reader; P18177; inhibition, % at 9.99 µM; 0.24% of 350,000 active; AID 652162; in the data active = inhibition above about 10%
A number is an active result; n = inactive; x = not tested or not shown. Only some compounds are listed: those with a hit (about 1.1% of all), similar ones and a draw of the others.

SMILES	PrP 5UTR inh	Mtb BioA inh	FadD28 binding	PfHsp40 yeast	TcdB GH inh
O=C(Nc1cc(Oc2ccc(Cl)cc2)cc([N+](=O)[O-])c1)c1ccco1	n	x	n	352.3	x
Cn1cc(C(=O)c2cccc(Cl)c2)cc1/C=N\O	n	x	n	30.0	n
COC(=O)C1=C(c2ccc(OC(F)(F)F)cc2)C[C@@H]2CC[C@H]1N2C(=O)N1CCC(C)CC1	n	n	n	41	n
O=C(NC(=S)NNC(=O)[C@H]1C[C@@H]1c1ccccc1)c1cccc(F)c1	n	n	n	48.7	n
COc1ccc(N(C(=O)c2ccncc2)S(=O)(=O)c2ccc(Cl)cc2)cc1	n	n	n	141	x
CC(=O)N1c2ccc(C)cc2Sc2c1ccc1ccccc21	n	n	n	29.9	n
CN(C)CCOc1ccc(-c2c(-c3ccccc3)sc3ccccc23)cc1	n	n	n	33	n
COC(=O)Nc1ccc2c(c1)Nc1ccccc1CC2	n	n	n	n	n
COCC(=O)N(C)C[C@H]1Oc2cc(C#Cc3cccnc3)ccc2S(=O)(=O)N([C@@H](C)CO)C[C@H]1C	x	n	x	x	n
COc1ccc(C2/C=C\CN(C(=O)Nc3ccc(C(F)(F)F)cc3)CC(=O)N2Cc2ccc(F)cc2)cc1 (centres undefined)	n	n	n	93	x
C[C@H]1CN([C@@H](C)CO)C(=O)c2cccc(NC(=O)C3CC3)c2O[C@H]1CN(C)S(=O)(=O)c1ccc(Cl)cc1	x	n	x	x	n
O=C(CSc1cccc[n+]1[O-])Nc1ccccc1Oc1ccccc1	n	n	n	90	n
COc1ccc(C(=O)c2ccsc2N)cc1	n	x	8.6	n	n
CCn1c(NC(=O)c2ccccc2)nc2ccccc21	n	n	n	n	n
O=C(CSc1nnc(-c2ccccc2O)n1Cc1ccccc1)NNC(=O)c1ccccc1O	n	x	n	305	x
CC(C)NC(=O)c1ccccc1NC(=O)C(C)Oc1ccccc1 (centres undefined)	n	x	n	72	n
CCCN1C[C@H](C)[C@H](OC)CN(C)C(=O)c2cc(NS(=O)(=O)CC)ccc2OC[C@H]1C	x	n	x	x	n
O=C(CN1C(=O)/C(=C\c2ccco2)SC1=S)Nc1ccc(O)cc1C(=O)O	n	n	36	n	n
O=C(O)c1cccc(-n2cccc2/C=C/[N+](=O)[O-])c1	n	x	13.0	n	n
O=C1c2ccccc2NC(c2ccc([N+](=O)[O-])cc2)N1O (centres undefined)	n	n	n	37	n
COc1ccc(-n2nc(C#N)c(Cl)cc2=O)cc1	n	x	n	189.7	n
CCN(c1ccc(NC(=O)CSc2ccc3c(c2)OCCO3)cc1)C(C)C	n	n	47	n	n
C[C@@H]1CN([C@@H](C)CO)C(=O)c2cc(N(C)C)ccc2O[C@H]1CN(C)C(=O)Nc1ccc2c(c1)OCO2	x	n	x	x	n
N#CC(C#N)=C1C=CC=CN1/C(=C\c1ccco1)C(=O)c1ccc(-c2ccccc2)cc1	n	x	n	55.7	x
CCC(=O)Nc1cccc(-n2nnnc2SCC(=O)NCc2ccco2)c1	n	n	n	n	n
SMILES	PrP 5UTR inh	Mtb BioA inh	FadD28 binding	PfHsp40 yeast	TcdB GH inh
CCSc1nnc(NC(=O)C2CC2c2ccccc2)s1 (centres undefined)	n	x	n	n	12.0
COc1cc2c(c(OC)c1OC)-c1ccc(NC(=O)c3ccccc3)c(=O)cc1[C@@H](NC(C)=O)CC2	n	x	x	n	n
O=C(Nc1nc2ccc(F)cc2s1)C1=COCCO1	n	n	n	n	n
Cc1c(Br)c(=O)oc2c(Br)c(O)ccc12	n	x	n	n	n
Cc1cc(NC(=O)c2c(F)cccc2Cl)n(-c2nc3ccccc3[nH]2)n1	n	n	n	113	x
CC1(C)CC(=O)C(C(=O)Cc2ccccc2[N+](=O)[O-])C(=O)C1	n	n	n	29.1	x
O=S(=O)(NCCSCc1ccc(Cl)c(Cl)c1)c1ccc2c(c1)OCCO2	n	n	n	42	x
Cc1noc(C)c1S(=O)(=O)Nc1ccc2c(c1)CC(=O)N([C@H](C)CO)C[C@H](C)[C@@H](CN(C)C(=O)Nc1ccccc1)O2	x	x	x	x	n
CC1CCCN(C(=S)Nc2ccc(F)cc2)C1 (centres undefined)	n	x	n	n	12.1
C[C@@H]1CN([C@@H](C)CO)C(=O)c2cc(NC(=O)Nc3ccc4c(c3)OCO4)ccc2O[C@H]1CN(C)S(C)(=O)=O	x	n	x	x	n
COc1ccc(NC(=O)CSCC(=O)Nc2ccc(S(=O)(=O)N3CCCCC3)cc2)cc1	n	n	n	n	n
COc1cc2c3cc1Oc1cc(ccc1O)C[C@@H]1c4c(cc(OC)c(O)c4Oc4ccc(cc4)C[C@H]3N(C)CC2)CCN1C	n	n	n	n	n
COC1CC(C)C(OC)c2cc(O)cc(c2O)NC(=O)C(C)=CC=CC(C)C(OC(N)=O)C(C)=CC(C)C1OC (centres undefined)	n	x	n	n	n
C(=Nc1ccccc1)c1ccc[nH]1	n	n	n	n	n
S=C(NCc1ccco1)Nc1ccc(Br)cn1	n	n	n	n	n
COc1ccccc1CC(=O)Nc1cccc(S(=O)(=O)N2CCOCC2)c1	n	n	n	94.1	n
CO[C@@H]1CN(C)C(=O)c2ccc(NC(=O)C3CCCCC3)cc2OC[C@@H](C)N(C(=O)Nc2ccc(C(F)(F)F)cc2)C[C@H]1C	x	n	x	x	n
CC(=O)c1cccc(OCC(=O)c2cc(C)n(-c3cc(C)on3)c2C)c1	n	n	n	n	16
COc1cccc(Nc2nc(-c3cccs3)nc3ccccc23)c1	n	n	n	279	n
Cc1cc(C)c(Nc2n[nH]c(=S)s2)cc1C	x	n	n	x	n
C[C@H]1CCCCO[C@@H](CN(C)CC2CCCCC2)[C@@H](C)CN([C@@H](C)CO)C(=O)c2cc(NC(=O)C3CCCCC3)ccc2O1	x	n	x	x	n
COc1ccc(NC(=O)N(C)C[C@@H]2OCCCC[C@@H](C)Oc3ccc(N(C)C)cc3C(=O)N([C@@H](C)CO)C[C@@H]2C)cc1	x	n	x	x	n
COC(=O)c1c(C)cc(O)c(C=O)c1O	n	n	n	n	x
CC(=O)Nc1n[nH]c(=S)s1	n	x	n	n	17.8
O=C(Nc1sc(-c2ccccc2)cc1C(=O)O)c1ccccc1	n	n	19	n	n
SMILES	PrP 5UTR inh	Mtb BioA inh	FadD28 binding	PfHsp40 yeast	TcdB GH inh
COc1cccc(S(=O)(=O)N[C@@H]2C=C[C@H](CC(=O)NCc3ccncc3)O[C@@H]2CO)c1	x	n	x	x	n
COc1ccccc1C1CCN(C(=O)c2ccc(Cl)cc2)CC1	n	n	n	198.9	n
O=C(CCc1ccccc1)c1ccc2c(c1)OCCCO2	n	n	n	n	x
CS(=O)(=O)C1=C(O)C(=O)N(c2ccccc2)C1c1ccccc1 (centres undefined)	n	n	n	n	x
C[C@@]12C(=O)Nc3ccc(Cl)cc3C(=O)N1[C@H]1c3ccccc3OC[C@@H]1[C@@H]2c1ccccc1	n	n	n	118	x
CCc1ccc(NP(=O)(Oc2ccccc2F)Oc2ccccc2F)cc1	n	x	n	43	n
CN(C)CC(=O)Nc1ccc2c(c1)[C@@H]1C[C@H](CC(=O)NCCN3CCCCC3)O[C@@H](CO)[C@@H]1O2	x	n	x	x	n
CN1C(=O)c2cc(NC(=O)c3cccc(F)c3)ccc2OC[C@H]2O[C@@H](CC(=O)O)CC[C@@H]21	x	n	x	x	x
CO[C@@H]1CN(C)C(=O)c2ccc(NC(=O)C3CC3)cc2OC[C@@H](C)N(Cc2ccccc2)C[C@H]1C	x	n	x	x	n
Cc1cc(C)nc(SCc2cc(=O)c(OC(=O)c3ccc(Cl)c([N+](=O)[O-])c3)co2)n1	n	n	n	n	x
